Inconclusive results are not listed. The source made the active and inactive calls. Unless noted, the call rests on the fitted dose curve; in most records, active means well fitted curve in the direction sought with a large enough effect; inconclusive means small, poorly fitted or top-dose-only effect, or another doubt; inactive means no such curve, though single readings can be large; an effect the other way counts as inactive or inconclusive.
Assays:
[1] = molecular target: Lysosomal acid glucosylceramidase (Homo sapiens) (UniProt P04062); test: Glucocerebrosidase-p2 (AID 348; in the data active means potency below about 10 µM; further: potency means the concentration at half of the fitted maximal effect); details: purified GBA, blue fluorogenic substrate, 40 min
Chain of Lysosomal acid glucosylceramidase (Homo sapiens) (P04062 whole entry, looked up): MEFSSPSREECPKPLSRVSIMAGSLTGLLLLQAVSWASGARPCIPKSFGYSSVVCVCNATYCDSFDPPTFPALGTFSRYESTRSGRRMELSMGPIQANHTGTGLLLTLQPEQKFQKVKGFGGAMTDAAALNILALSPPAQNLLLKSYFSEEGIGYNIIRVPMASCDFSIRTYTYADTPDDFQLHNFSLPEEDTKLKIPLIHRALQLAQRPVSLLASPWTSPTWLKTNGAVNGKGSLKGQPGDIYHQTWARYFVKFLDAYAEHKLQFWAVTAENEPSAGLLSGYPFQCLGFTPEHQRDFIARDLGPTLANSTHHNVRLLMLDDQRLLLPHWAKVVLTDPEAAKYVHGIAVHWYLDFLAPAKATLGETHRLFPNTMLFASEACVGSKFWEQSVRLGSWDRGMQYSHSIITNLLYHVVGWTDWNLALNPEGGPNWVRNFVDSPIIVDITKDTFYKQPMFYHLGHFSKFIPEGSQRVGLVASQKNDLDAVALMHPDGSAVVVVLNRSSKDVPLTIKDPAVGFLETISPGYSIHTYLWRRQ
How it was run: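 Compounds titrated from 0.6 nM upwards against 0.2 nM enzyme in pH 5.9 citric acid/KH2PO4, taurocholate, tween-20; blue fluorogenic substrate 80 uM, 40 min room temperature, stopped and read Ex 365/Em 440 for AC50.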

[2] = AP1 Signaling Pathway (AID 357; active means well fitted curve in either direction with a large enough effect, not every such curve was filed as active;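 further: ME-180 reporter cells stimulated with EGF at its EC50 level; on the % scale 0 is the no-effect control and ±100 the full control effect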); details: ME-180 AP-1-bla reporter, EGF-induced, beta-lactamase ratio, 5 h; at 7.69 µM (top of the series) unless noted
How it was run: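 AP-1-bla ME-180 cells, Opti-MEM + 0.5% dialyzed FBS, plated overnight 37 °C. Cpd titration + EC50 EGF, 5 h 37 °C. CCF4 2.5 h RT; ex 405, em 460/530 ratio → %activity, AC50.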

[3] = NFAT Signaling Pathway (AID 444; active means well fitted curve in either direction with a large enough effect, not every such curve was filed as active;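 further: carbachol stimulus at about its EC50 of 1 µM final; on the % scale 0 is the no-effect control and ±100 the full control effect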); details: Jurkat NFAT-bla M1, carbachol, beta-lactamase ratio, 5 h; at 7.69 µM (top of the series) unless noted
How it was run: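 Read-out: CCF4 FRET ratio (460 nm/530 nm) after 1 h RT dye loading, used for %activity and AC50 from titration series. Cells: Jurkat NFAT-β-lactamase/M1 line, treated with compound plus 1 uM carbachol for 5 h, 37 °C.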

[4] = Stat Signaling Pathway (AID 446; active means well fitted curve in either direction with a large enough effect, not every such curve was filed as active;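 further: ME-180 cervical cancer cells given 40 pM IL-6 alongside compound; SIE-controlled beta-lactamase reporter measured as 460/530 nm FRET emission ratio; on the % scale 0 is the no-effect control and ±100 the full control effect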); details: ME-180 SIE beta-lactamase reporter, IL-6 stimulated, 5 h; at 7.69 µM (top of the series) unless noted
How it was run: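 Reporter line: ME-180 cervical carcinoma, SIE-beta-lactamase. Treatment: compound with 40 pM IL-6, 5 hrs, 37 C, in low-serum OPTI-MEM with 10 mM HEPES pH 7.3. Detection: 460/530 nm fluorescence.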

[5] = molecular target: Glucocorticoid receptor (Homo sapiens) (UniProt P04150); test: GR-GFP Redistribution (AID 450;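 active means compounds whose dose series gives a full or clear partial fitted curve of increased nuclear translocation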; further: potency means the concentration at half of the fitted maximal effect); details: U2OS GR-GFP nuclear translocation, laser cytometry, 2 h
Chain of Glucocorticoid receptor (Homo sapiens) (P04150 whole entry, looked up, the tested form may be a part): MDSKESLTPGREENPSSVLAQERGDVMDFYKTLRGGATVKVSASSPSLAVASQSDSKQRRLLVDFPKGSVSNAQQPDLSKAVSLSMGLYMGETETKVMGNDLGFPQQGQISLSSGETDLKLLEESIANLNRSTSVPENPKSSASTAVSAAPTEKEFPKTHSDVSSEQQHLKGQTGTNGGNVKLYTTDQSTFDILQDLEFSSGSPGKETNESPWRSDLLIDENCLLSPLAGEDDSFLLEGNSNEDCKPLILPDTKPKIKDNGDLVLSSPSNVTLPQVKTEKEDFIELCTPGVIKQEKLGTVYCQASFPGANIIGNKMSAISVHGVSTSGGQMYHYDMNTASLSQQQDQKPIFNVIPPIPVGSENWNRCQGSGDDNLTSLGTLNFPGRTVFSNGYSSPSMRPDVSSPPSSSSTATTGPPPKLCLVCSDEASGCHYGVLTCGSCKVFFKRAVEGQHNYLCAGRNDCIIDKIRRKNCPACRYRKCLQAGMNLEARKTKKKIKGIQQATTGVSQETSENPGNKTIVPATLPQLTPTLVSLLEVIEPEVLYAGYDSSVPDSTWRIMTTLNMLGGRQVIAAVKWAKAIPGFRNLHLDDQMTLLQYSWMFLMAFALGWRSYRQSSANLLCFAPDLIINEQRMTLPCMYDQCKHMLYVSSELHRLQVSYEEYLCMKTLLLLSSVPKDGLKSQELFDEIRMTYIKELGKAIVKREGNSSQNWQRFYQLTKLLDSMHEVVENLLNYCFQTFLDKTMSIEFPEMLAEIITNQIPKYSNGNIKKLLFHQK

[6] = molecular target: Glucocorticoid receptor (Homo sapiens) (UniProt P04150); test: GR-EFC Redistribution (AID 451; calls by dose curve; further: potency means the concentration at half of the fitted maximal effect); details: CHO-K1 GR-EFC translocation, beta-gal luminescence, 2 h
How it was run: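 Translocation of GR-ED fusion to nuclear EA restores b-gal, read by luminescence after 1 h room-temperature detection. Engineered CHO-K1 biosensor cells, 1,000/well, exposed 2 h at 37 C to titrations up to 46 uM final.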

[7] = molecular target: Mitogen-activated protein kinase 10 (Mus musculus) (UniProt Q61831); test: JNK3 AlphaScreen Assay (AID 530; active means well fitted curve in either direction with a large enough effect, not every such curve was filed as active;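 further: kinase came from lysate of stimulated human HepG2 cells; signal reports phosphorylation of biotinylated GST-cJun 1-79 at Ser73 with 10 µM ATP; on the % scale 0 is the no-effect control and ±100 the full control effect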); details: JNK3 lysate, c-Jun phosphorylation; series mostly up to 57.1 µM
How it was run: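 Room-temperature AlphaScreen kinase assay; pre-activated HepG2 lysate as JNK3 source, biotin-GST-cJun(1-79) substrate, 10 uM ATP, compound 15 min preincubation.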

[8] = molecular target: 3',5'-cyclic-AMP phosphodiesterase 4B (Homo sapiens) (UniProt Q07343); test: qHTS Assay for Inhibitors of PDE-IV (AID 607; active means well fitted activation curve with a large enough effect in the main read-out, with a control signal flat, not every such curve was filed as active; further: % of control where 0% means no effect); details: HEK293 ACTOne CNG channel cells, membrane potential fluorescence; series mostly up to 22.9 µM
Chain of 3',5'-cyclic-AMP phosphodiesterase 4B (Homo sapiens) (Q07343 whole entry, looked up): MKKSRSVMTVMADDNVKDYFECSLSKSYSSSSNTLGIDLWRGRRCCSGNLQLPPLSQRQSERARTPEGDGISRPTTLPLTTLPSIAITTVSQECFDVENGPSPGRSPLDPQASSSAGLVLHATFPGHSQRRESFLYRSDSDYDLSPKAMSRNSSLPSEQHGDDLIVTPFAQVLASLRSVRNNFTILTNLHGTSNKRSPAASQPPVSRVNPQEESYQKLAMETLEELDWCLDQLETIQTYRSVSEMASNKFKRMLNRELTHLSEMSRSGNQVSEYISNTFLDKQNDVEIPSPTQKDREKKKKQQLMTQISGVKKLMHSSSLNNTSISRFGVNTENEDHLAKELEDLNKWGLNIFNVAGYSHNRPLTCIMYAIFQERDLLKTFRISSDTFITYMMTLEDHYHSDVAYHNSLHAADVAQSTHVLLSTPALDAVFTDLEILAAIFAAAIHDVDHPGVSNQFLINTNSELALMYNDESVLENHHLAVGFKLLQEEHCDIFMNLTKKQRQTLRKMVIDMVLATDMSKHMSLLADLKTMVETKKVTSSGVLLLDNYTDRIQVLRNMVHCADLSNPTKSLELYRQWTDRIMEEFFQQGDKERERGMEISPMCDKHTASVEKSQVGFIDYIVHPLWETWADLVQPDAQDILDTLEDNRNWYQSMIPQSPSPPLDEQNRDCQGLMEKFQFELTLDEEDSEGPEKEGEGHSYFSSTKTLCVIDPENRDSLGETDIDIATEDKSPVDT
How it was run: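 Cell-based read-out of cAMP via a modified cyclic nucleotide-gated channel and membrane potential dye (535/590 nm) in HEK293 cells expressing PDE4 endogenously. Compounds tested up to 22.9 uM final; 100 uM RO 20-1724 reference.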

[9] = qHTS Assay for Lipid Storage Modulators (AID 1519; calls by dose curve); details: Drosophila S3 cells, BODIPY lipid droplet/cell ratio, laser cytometry, cells loaded with oleic acid; for activity change, negative = inhibition: at 57.5 µM (top of the series)
How it was run: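 Cells seeded at 5,000 per well were treated with compounds over a concentration series and loaded with oleic acid (400 uM, as added). Lipid droplet fluorescence (488 nm excitation, 500-530 nm channel) was read by laser-scanning cytometry and normalized to 20 uM Triacsin C.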

[10] = molecular target: Dual specificity protein kinase CLK4 (Homo sapiens) (UniProt Q9HAZ1); test: qHTS Assay for Inhibitors of CDC-like Kinase 4 (Kinase-Glo Assay) (AID 1770); details: recombinant Clk4, Kinase-Glo ATP depletion luminescence; series mostly up to 66.7 µM; further: nearly all actives have a fitted effect of over 65% in size; further: potency means the concentration at half of the fitted maximal effect
Chain of Dual specificity protein kinase CLK4 (Homo sapiens) (Q9HAZ1 whole entry, looked up): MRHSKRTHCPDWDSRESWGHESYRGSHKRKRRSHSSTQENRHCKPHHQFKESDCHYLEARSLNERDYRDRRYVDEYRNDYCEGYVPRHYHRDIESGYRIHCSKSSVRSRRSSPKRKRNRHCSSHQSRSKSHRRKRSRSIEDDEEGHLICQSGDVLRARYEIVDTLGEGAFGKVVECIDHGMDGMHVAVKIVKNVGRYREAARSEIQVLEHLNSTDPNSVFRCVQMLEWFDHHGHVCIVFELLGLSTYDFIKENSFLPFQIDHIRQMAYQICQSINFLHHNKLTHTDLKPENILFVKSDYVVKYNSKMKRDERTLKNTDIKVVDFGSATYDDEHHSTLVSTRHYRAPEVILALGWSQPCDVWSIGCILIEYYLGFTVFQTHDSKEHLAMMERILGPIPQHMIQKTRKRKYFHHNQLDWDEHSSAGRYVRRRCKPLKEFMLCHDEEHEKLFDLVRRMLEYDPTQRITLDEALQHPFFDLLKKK
How it was run: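 Substrate mix (RS peptide 100 uM, ATP 1 uM) dispensed, compound pinned in, then Clk4 added to 25 nM final. Incubated 4.5 h at RT; Kinase-Glo reagent added, luminescence read after 5 min.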

[11] = molecular target: Dual specificity protein kinase CLK4 (Homo sapiens) (UniProt Q9HAZ1); test: qHTS Assay for Inhibitors of CDC-like Kinase 4 (ADP-Glo Assay) (AID 1771); details: recombinant CLK4, ADP-Glo luminescence; series mostly up to 80 µM; further: nearly all actives have a fitted effect of over 70% in size; further: potency means the concentration at half of the fitted maximal effect
How it was run: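 Clk4 (25 nM) was incubated 1 hr at room temperature with 100 uM RS repeat peptide and 1 uM ATP in buffer with 2 mM MgCl2, 0.5 mM EGTA, 2.5 mM DTT. ADP formed was quantified by ADP-Glo luminescence.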

[12] = molecular target: Ubiquitin carboxyl-terminal hydrolase 1 (Homo sapiens) (UniProt O94782); test: Inhibitors of USP1/UAF1: Pilot qHTS (AID 504865); details: purified USP1/UAF1, Ub-rhodamine cleavage fluorescence; series mostly up to 54.9 µM;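 further: rhodamine fluorescence freed from ubiquitin-rhodamine substrate followed over time; top concentration of the series differs between compounds; on the % scale 0 is the no-effect control and ±100 the full control effect; nearly all actives have a fitted effect of over 35% in size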
Chain of Ubiquitin carboxyl-terminal hydrolase 1 (Homo sapiens) (O94782 whole entry, looked up): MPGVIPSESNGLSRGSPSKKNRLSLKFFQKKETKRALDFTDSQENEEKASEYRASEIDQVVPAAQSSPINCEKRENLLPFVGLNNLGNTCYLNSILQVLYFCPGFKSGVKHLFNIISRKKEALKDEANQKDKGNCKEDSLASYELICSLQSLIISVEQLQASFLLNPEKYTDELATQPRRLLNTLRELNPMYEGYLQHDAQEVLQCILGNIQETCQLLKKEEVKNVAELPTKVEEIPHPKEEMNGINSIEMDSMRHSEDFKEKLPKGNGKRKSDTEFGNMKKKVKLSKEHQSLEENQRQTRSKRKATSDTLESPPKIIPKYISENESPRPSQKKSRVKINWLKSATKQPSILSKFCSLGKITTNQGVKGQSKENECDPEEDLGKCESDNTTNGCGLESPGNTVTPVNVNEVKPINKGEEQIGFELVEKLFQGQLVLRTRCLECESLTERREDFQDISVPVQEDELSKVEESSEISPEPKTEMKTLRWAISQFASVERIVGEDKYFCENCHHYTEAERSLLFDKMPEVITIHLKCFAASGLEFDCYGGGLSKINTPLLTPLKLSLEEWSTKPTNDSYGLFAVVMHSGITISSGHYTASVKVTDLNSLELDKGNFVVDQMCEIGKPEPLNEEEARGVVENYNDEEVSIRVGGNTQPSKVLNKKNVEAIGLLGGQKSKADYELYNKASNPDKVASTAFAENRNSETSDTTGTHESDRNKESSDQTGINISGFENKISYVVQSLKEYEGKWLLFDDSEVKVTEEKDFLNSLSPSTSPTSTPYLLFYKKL
How it was run: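 In 50mM HEPES pH 7.8 containing 0.5mM EDTA, 1mM TCEP, 0.1 mg/ml BSA and 0.01% Tween-20, 1nM USP1/UAF1 is exposed to compound for 15 min, then Ub-Rho (150nM final) is added and fluorescence is read over time.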

[13] = Primary qHTS for small molecule stabilizers of the endoplasmic reticulum resident proteome: Secreted ER Calcium Modulated Protein (SERCaMP) assay (AID 1508630); details: SH-SY5Y GLuc-SERCaMP (Gaussia luciferase released on ER calcium loss) secretion, thapsigargin, luminescence; series mostly up to 38.4 µM; further: on the % scale 0 is the no-effect control and ±100 the full control effect
How it was run: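 GLuc-SERCaMP-expressing SH-SY5Y cells, pretreated 16 h with compound, are challenged with thapsigargin to empty ER calcium stores; after 4 h, coelenterazine is added directly to the medium and luminescence is imaged.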

[14] = molecular target: Cytochrome P450 1A2 (Homo sapiens) (UniProt P05177); test: p450-cyp1a2 (AID 410; calls by dose curve; further: potency means the concentration at half of the fitted maximal effect); details: recombinant CYP1A2, luciferin-ME demethylation, luminescence; series mostly up to 57 µM
Chain of Cytochrome P450 1A2 (Homo sapiens) (P05177 whole entry, looked up): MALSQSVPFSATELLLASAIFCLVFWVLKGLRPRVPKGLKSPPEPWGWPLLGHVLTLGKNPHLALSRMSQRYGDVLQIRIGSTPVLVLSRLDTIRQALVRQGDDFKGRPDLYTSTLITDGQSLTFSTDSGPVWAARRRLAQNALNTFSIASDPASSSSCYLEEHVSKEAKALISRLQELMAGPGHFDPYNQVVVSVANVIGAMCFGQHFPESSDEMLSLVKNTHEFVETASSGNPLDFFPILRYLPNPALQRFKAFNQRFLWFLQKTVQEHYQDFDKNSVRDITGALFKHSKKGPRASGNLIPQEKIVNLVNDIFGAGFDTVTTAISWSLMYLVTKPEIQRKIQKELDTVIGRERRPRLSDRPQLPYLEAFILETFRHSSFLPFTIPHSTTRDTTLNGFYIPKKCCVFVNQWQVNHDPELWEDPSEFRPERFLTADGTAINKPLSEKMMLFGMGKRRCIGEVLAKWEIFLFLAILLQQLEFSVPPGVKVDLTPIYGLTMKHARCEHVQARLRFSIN
How it was run: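 Human CYP1A2 (20nM) demethylated Luciferin-ME at its Km (100uM) in 100mM KPO4. After 10 min compound preincubation, NADPH regeneration ran the reaction 60 min at room temperature. Luciferin was read by luminescence, normalized to 57 uM furafylline.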

[15] = molecular target: Cytochrome P450 3A4 (Homo sapiens) (UniProt P08684); test: qHTS Assay for Activators of Cytochrome P450 3A4 (AID 885); details: recombinant CYP3A4, Luciferin-PPXE luminescence, 60 min; series mostly up to 57.1 µM; further: nearly all actives have a fitted effect of over 65% in size
Chain of Cytochrome P450 3A4 (Homo sapiens) (P08684 whole entry, looked up): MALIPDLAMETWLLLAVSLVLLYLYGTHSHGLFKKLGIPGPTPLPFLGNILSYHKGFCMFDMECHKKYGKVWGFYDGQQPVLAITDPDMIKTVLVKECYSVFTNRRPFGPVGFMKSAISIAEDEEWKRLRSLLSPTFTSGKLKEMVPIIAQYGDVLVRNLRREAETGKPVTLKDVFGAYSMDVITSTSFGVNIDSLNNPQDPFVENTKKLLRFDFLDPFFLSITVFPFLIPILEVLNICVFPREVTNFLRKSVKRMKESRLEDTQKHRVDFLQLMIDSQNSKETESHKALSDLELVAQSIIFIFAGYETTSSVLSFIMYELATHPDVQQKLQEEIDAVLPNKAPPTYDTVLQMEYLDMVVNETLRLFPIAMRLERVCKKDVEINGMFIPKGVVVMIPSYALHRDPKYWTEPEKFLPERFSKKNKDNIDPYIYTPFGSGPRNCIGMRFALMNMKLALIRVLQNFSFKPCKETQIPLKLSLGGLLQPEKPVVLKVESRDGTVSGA
How it was run: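 Signal was normalized against complete inhibition by 57 uM ketoconazole. The reaction used 20nM CYP3A4 with 25uM Luciferin-PPXE, 10-min compound preincubation and a 60-min NADPH-supported step at RT.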

[16] = qHTS Assay for Identification of Small Molecule Agonists for Hypoxia Response Element Signaling Pathway (AID 914; active means well fitted activation curve with a large enough effect in the signal ratio, with a control signal flat, not every such curve was filed as active; the % refers to the signal ratio; further: potency means the concentration at half of the fitted maximal effect); details: ME-180 (cervical carcinoma) HRE-bla reporter, beta-lactamase ratio, CoCl2, 17 h; activation: stronger effect = higher value
How it was run: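 In Opti-MEM containing 0.5% dialyzed FBS and 10 mM HEPES, ME-180 HRE-bla cells received a compound titration and EC50 CoCl2. They were incubated 17 hours, then CCF4-loaded 2.5 hours at room temperature before ratio reading.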

[17] = molecular target: Cytochrome P450 3A4 (Homo sapiens) (UniProt P08684); test: qHTS Assay for Inhibitors and Substrates of Cytochrome P450 3A4 (AID 884); details: recombinant CYP3A4, Luciferin-PPXE luminescence; series mostly up to 57.1 µM; further: potency means the concentration at half of the fitted maximal effect; nearly all actives have a fitted effect of over 50% in size
How it was run: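 20 nM human CYP3A4 with 25 uM Luciferin-PPXE (at KM) in 200 mM KPO4, preincubated 10 min with compound; NADPH regeneration started a 60 min RT reaction. Luciferin detected by luminescence, normalized to 57 uM ketoconazole as full inhibition.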

[18] = molecular target: Cytochrome P450 2C19 (Homo sapiens) (UniProt P33261); test: qHTS Assay for Inhibitors and Substrates of Cytochrome P450 2C19 (AID 899); details: recombinant CYP2C19, luciferin-H EGE luminescence; series mostly up to 57.1 µM; further: potency means the concentration at half of the fitted maximal effect; nearly all actives have a fitted effect of over 60% in size
Chain of Cytochrome P450 2C19 (Homo sapiens) (P33261 whole entry, looked up): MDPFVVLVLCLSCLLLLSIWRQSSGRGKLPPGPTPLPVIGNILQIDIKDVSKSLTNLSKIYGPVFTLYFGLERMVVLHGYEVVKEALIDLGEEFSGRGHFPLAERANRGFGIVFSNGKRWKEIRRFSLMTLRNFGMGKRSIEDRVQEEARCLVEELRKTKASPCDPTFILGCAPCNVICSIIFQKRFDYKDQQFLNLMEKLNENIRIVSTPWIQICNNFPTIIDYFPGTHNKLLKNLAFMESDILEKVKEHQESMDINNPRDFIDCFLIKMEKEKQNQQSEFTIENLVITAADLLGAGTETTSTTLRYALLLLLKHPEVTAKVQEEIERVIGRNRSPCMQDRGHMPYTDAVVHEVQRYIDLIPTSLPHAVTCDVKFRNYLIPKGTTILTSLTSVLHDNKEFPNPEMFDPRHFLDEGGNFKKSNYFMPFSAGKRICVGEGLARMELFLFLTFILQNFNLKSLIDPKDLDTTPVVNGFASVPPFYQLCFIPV
How it was run: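 Reactions contain 5nM enzyme, 10uM Luciferin-H EGE (KM) and 50mM KPO4; compound preincubates 10 min at 37C, NADPH regeneration starts turnover for 60 min. Luminescence after detection reagent gives activity.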

[19] = measured here: cell count channel max response
[20] = measured here: lipid channel max response

Row | Structure (SMILES) | Potency [1] | activity change, negative = inhibition [2] | activity change, negative = inhibition [3] | activity, negative = inhibition [4] | Potency [5] | Potency [6] | outcome [7] | Potency [8] | activity change, negative = inhibition [9] | max response [9, 19] [%] | max response [9, 20] [%] | Potency [10] | Potency [11] | Potency [12] | Potency [13] | Potency [14] | Potency [15] | Potency [16] | Potency [17] | Potency [18]
1 | COc1cccc(Cn2c(=O)c(-c3ccc(F)cc3)nc3cnc(N(C)C)nc32)c1 | > 11.4 µM (inactive) | 12% (inactive) | 9.76% (inactive) | -3.48% (inactive) | > 9.22 µM (inactive) | > 46 µM (inactive) | inactive | inactive | 7.91% (inactive) | 20.9 | 28.6 | inactive | inactive | inactive | inactive |  |  |  |  | 
2 | Cn1c(=O)c(-c2cccs2)nc2cnc(N3CCNCC3)nc21 | > 11.4 µM (inactive) |  |  |  | > 9.22 µM (inactive) | > 46 µM (inactive) | inactive | inactive | 4.59% (inactive) | 15.4 | 18.9 | inactive | inactive | inactive | inactive | 10 µM (active) | inactive | 3.16 µM (active) |  | 
3 | Cc1ccccc1-c1cncnc1NCc1cccs1 | > 11.4 µM (inactive) | 1.41% (inactive) | 2.62% (inactive) | 3.53% (inactive) | > 46 µM (inactive) | > 46 µM (inactive) | inactive |  | 5.75% (inactive) | 11.6 | 15.6 | inactive | inactive | inactive | inactive | 3.16 µM (active) | inactive |  | 0.501 µM (active) | 0.794 µM (active)
4 | CC(=O)NCCNc1ncnc2ccc(-c3c(C)noc3C)cc12 | > 11.4 µM (inactive) | 12.8% (inactive) |  | -17.9% (inactive) | > 46 µM (inactive) | > 46 µM (inactive) | inactive | inactive | 3.36% (inactive) | 28.8 | 29.5 | 7.08 µM (active) | 6.31 µM (active) | inactive | inactive | 15.8 µM (active) | inactive | 3.16 µM (active) |  | 
5 | CN(C)C(=O)c1ccc(-c2cc(NCc3cccnc3)ncn2)cc1 | > 11.4 µM (inactive) | 11.8% (inactive) | 21.1% (inactive) | 21.7% (inactive) | > 46 µM (inactive) | > 46 µM (inactive) | inactive | inactive | 3.91% (inactive) | 24.7 | 22.9 | 15.8 µM (active) | 14.1 µM (active) | inactive | inactive | 20 µM (active) | inactive |  |  | 
